Assay outcomes deposited in PubChem by National Center for Advancing Translational Sciences (NCATS).
A selection: hits, their analogues and other compounds. The true share with any hit is near 5.3%.
HPGD block = HPGD (human) dehydrogenase inhibition. purified HPGD, NADH fluorescence kinetic, PGE2 substrate. Potency, µM, inactives show at the highest dose activity change, negative = inhibition, actives largely listed as inhibitors. 150,000 tested, 4.3% active; active means well fitted inhibition curve with a large enough effect, not every such curve was filed as active; inconclusive means small, poorly fitted or top-dose-only effect, or another doubt; inactive means no such curve, though single readings can be large or run the other way; further: potency means the concentration at half of the fitted maximal effect
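NADH formation kinetics: reaction with 30 uM PGE2 and 1 mM NAD+ (final), 20 nM enzyme, Tris-HCl pH 8 with Tween 20, after 15 min compound preincubation at room temperature. Fluorescence change, last versus first of five reads.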
IMPase inh = IMPase inhibition in cells; inhibition (IP1 accumulation), % at 46.1 µM; P97697; CHO-M1 cells, IP1 accumulation, HTRF TR-FRET ratio; 120,000 tested, under 10 active; active means well fitted curve in the direction sought with a large enough effect in the signal ratio, not every such curve was filed as active; inconclusive means small, poorly fitted or top-dose-only effect, or a change in a side signal; inactive means no such curve, though single readings can be large or run the other way; the % refers to the signal ratio;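 further: cells stimulated with carbachol in lithium chloride buffer; plate controls were DMSO basal wells for no effect and reference inhibitor wells for full effect; higher means more IMPase inhibition seen as more IP1 and lower FRET ratio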
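CHO-M1, 2000 cells/well, cultured 16–30 h; cpd up to 46 uM; carbachol (50 uM solution, stimulation buffer w/ 50 mM LiCl, pH 7.4), 30 min 37C; IP-One TR-FRET, 10 min RT; Ex 320/Em 665, 620; Hill-fit AC50.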
PNC inhibitor = inhibitors of perinucleolar compartment assembly; activity change (PNC), negative = inhibition, % at 10 µM; PC3M PTB-GFP, PNC prevalence imaging, 16 h; stronger effect = lower value; 140,000 tested, 3.1% active;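 active means readout at or below -70, meaning at least 70% loss of cells showing the perinucleolar compartment, a nuclear body marking cancer cells; inconclusive means readout between -30 and a set limit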;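 further: plate controls were DMSO wells for no effect and camptothecin positive control wells for full effect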
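Read-out is percentage of cells bearing a perinucleolar compartment, from automated 20x imaging of fixed, Hoechst-stained PC3M PTB-GFP cells. Cells were seeded 4 h, then exposed 16 h to compound (23 nl of library stock) in duplicate plates.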
IMPase Li inh = IMPase inhibition in cells with lithium potentiation; CHO-M1 cells, IP1 TR-FRET (IP-One), carbachol + lithium; Potency, µM (doses to about 59.4 µM), inactives show at the highest dose activity, negative = IMPase inhibition, hits mostly inhibitors; 210,000 tested, 0.35% active; AID 1457;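 further: IP1 builds up when IMPase is blocked and the TR-FRET signal falls; potency means the concentration at half of the fitted maximal effect; plate controls were basal vehicle for no effect and high inhibitor control for full effect; nearly all actives have a fitted effect of over 50% in size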
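Lithium-sensitised IP1 accumulation assay; M1-expressing CHO cells treated 30 min at 37C with compound. Competitive antibody detection by time-resolved FRET followed a 10 min room-temperature lysis step.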
15-hLO-2 inh = inhibitors of human 15-lipoxygenase 2 (ALOX15B). O15296. purified 15hLO-2, xylenol orange hydroperoxide absorbance. Potency, µM (titrated, usually from 57.1 µM), without a hit: top-dose activity change, negative = inhibition, hits mostly inhibitors. 110,000 tested, 0.56% active. AID 881; further: potency means the concentration at half of the fitted maximal effect; nearly all actives have a fitted effect of over 60% in size
Target sequence (O15296 whole entry, looked up): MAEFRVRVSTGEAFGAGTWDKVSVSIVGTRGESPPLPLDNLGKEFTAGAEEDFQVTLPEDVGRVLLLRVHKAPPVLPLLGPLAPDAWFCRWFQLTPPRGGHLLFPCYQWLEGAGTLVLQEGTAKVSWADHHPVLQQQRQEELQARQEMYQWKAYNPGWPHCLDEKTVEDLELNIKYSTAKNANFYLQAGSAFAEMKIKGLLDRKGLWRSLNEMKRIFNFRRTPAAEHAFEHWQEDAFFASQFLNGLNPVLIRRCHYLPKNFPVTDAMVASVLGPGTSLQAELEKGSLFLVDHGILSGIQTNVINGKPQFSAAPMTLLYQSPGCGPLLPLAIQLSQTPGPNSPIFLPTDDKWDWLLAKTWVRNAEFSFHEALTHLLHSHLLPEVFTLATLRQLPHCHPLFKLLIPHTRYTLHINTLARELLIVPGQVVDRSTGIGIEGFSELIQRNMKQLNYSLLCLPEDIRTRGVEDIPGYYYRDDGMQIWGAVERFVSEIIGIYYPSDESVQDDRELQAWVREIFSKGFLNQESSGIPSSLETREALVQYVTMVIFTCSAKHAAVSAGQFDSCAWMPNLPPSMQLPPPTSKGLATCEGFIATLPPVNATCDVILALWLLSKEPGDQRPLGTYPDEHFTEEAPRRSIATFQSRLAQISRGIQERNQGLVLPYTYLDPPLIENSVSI
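Screening format was qHTS against 50 nM purified 15hLO-2 in Hepes pH 7.5 with detergent. Activity follows hydroperoxide formation from 45 uM arachidonic acid, measured as 573:405 nm absorbance ratio of the ferric-xylenol orange complex.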
ALOX12 inhib = 12-hLO (ALOX12) enzyme inhibition | Potency, µM (highest dose often 57.1 µM), without a hit: at the highest dose activity change, negative = inhibition, most hits filed as inhibitors | purified 12-hLO, xylenol orange hydroperoxide absorbance | 150,000 tested, 0.12% active; further: potency means the concentration at half of the fitted maximal effect; nearly all actives have a fitted effect of over 55% in size
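Hydroperoxide output read as Fe(III)-xylenol orange absorbance, 573-to-405 nm ratio, after 30 min reaction with 40 uM arachidonic acid. Enzyme: 150 nM purified human 12hLO, 15 min compound preincubation; 25 mM Hepes pH 7.0, room temperature.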
* hit, by the source's call; [ ] = another dose, or the depositor's remark. Unless noted, the call rests on the fitted dose curve; in most records, active means well fitted curve in the direction sought with a large enough effect; inconclusive means small, poorly fitted or top-dose-only effect, or another doubt; inactive means no such curve, though single readings can be large; an effect the other way counts as inactive or inconclusive. Unless noted, on the % scale 0 is the no-effect control and ±100 the full control effect.

Results for COc1cccc(/C=C/C(=O)OCC(=O)N2c3ccccc3NC(=O)C2(C)C)c1 ?
HPGD block: -19%; IMPase inh: -4; PNC inhibitor: -4; IMPase Li inh: 5%; ALOX12 inhib: -2%

Results for CCCCCn1c(Sc2nc3ccccc3s2)nc2c1c(=O)[nH]c(=O)n2C ?
HPGD block: -20%; IMPase inh: 1; PNC inhibitor: 23; IMPase Li inh: 13µM*; 15-hLO-2 inh: -7%; ALOX12 inhib: -11%

What do the screens show for `C#CCn1c(S(=O)(=O)Cc2ccc(F)cc2)nc(-c2ccccc2)c1-c1ccccc1`?
HPGD block: -11%; IMPase inh: 9; PNC inhibitor: -106*; IMPase Li inh: -2%[38.3 µM]; 15-hLO-2 inh: -4%; ALOX12 inhib: -2%

How did Nc1ccc(S(=O)(=O)O)cc1 do in these assays?
HPGD block: -10%; IMPase Li inh: 13%; 15-hLO-2 inh: -10%; ALOX12 inhib: 1%

Results for CN(C)S(=O)(=O)c1ccc(/C(O)=C2/C(=O)C(=O)N(CCN3CCCCC3)C2c2cccnc2)cc1 (stereo not drawn) ?
HPGD block: -9%; ALOX12 inhib: 1%

Results for O=C(Nc1ccc(Nc2ccccc2)cc1)C(Cl)(Cl)Cl ?
HPGD block: 32µM*; PNC inhibitor: 19; IMPase Li inh: 7%; ALOX12 inhib: 0%

How did O=C(N/N=C\c1ccc(-c2ccc([N+](=O)[O-])cc2)o1)C1COc2ccccc2O1 (stereo not drawn) do in these assays?
HPGD block: 20µM*; PNC inhibitor: inconclusive; IMPase Li inh: inconclusive; ALOX12 inhib: -3%

How did CCn1cc(/C=N\NC(=O)c2ccc(Cl)cc2)cn1 do in these assays?
HPGD block: -10%; PNC inhibitor: inconclusive; IMPase Li inh: 2%; ALOX12 inhib: -6%

What do the screens show for `O=C1/C(=C/c2ccc(C(=O)O)cc2)CCC/C1=C\c1ccc(C(=O)O)cc1`?
HPGD block: 20µM*; PNC inhibitor: -93*; IMPase Li inh: -4%; ALOX12 inhib: -4%

How did CCOC(=O)c1c(NC(=O)Cc2cccs2)sc(C(=O)NC2CCCCC2)c1C do in these assays?
HPGD block: -19%; IMPase inh: -4; PNC inhibitor: 17; IMPase Li inh: inconclusive; 15-hLO-2 inh: -11%; ALOX12 inhib: -2%

Results for O=C(c1ccccc1)c1ccc2nc[nH]c2c1 ?
HPGD block: 22µM*; IMPase inh: -7[1.84 µM]; PNC inhibitor: 33; IMPase Li inh: 5%[38.3 µM]; 15-hLO-2 inh: -8%[11.4 µM]; ALOX12 inhib: -1%

How did C=C(C)CSc1nc2c(c(=O)[nH]c(=O)n2C)n1CCC(C)C do in these assays?
HPGD block: -9%; IMPase inh: 18; PNC inhibitor: -5; IMPase Li inh: 2%[38.3 µM]; 15-hLO-2 inh: 4%; ALOX12 inhib: -2%

How did S=c1[nH]nc(-c2ccc(Br)o2)n1Cc1ccccc1 do in these assays?
HPGD block: 28µM*; IMPase inh: -12; PNC inhibitor: -11; IMPase Li inh: 24%[38.3 µM]; 15-hLO-2 inh: -22%; ALOX12 inhib: -12%

What do the screens show for `CCOC(=O)CN1C(=O)C(O)=C(C(C)=O)C1c1ccc(F)cc1` (stereo not drawn)?
IMPase inh: 0; PNC inhibitor: 21; 15-hLO-2 inh: -2%; ALOX12 inhib: -5%

Results for CCOC(=O)CNC(=O)Cn1cnc2c(nnn2-c2ccc(F)cc2)c1=O ?
HPGD block: -12%; IMPase inh: 14; PNC inhibitor: 21; IMPase Li inh: -5%[38.3 µM]; 15-hLO-2 inh: 3%; ALOX12 inhib: -6%

What do the screens show for `CC1=C(C#N)C(c2ccccc2)C2=C(N1)c1ccccc1C2=O` (stereo not drawn)?
HPGD block: 22µM*; PNC inhibitor: 32; IMPase Li inh: 7%; ALOX12 inhib: -8%

What do the screens show for `CCC(C)NC(=O)CSC1=Nc2ccccc2C2=NC(c3ccccc3)C(=O)N12` (stereo not drawn)?
HPGD block: inconclusive; IMPase inh: -2; PNC inhibitor: 0; IMPase Li inh: 22%[38.3 µM]; 15-hLO-2 inh: 2%; ALOX12 inhib: 4%

Results for Cc1ccc(C(=O)c2ccccc2C(=O)O)cc1C ?
IMPase Li inh: 1%

What do the screens show for `CCCC(=O)NC1=C(C#N)C2(CCCC2)Cc2ccccc21`?
HPGD block: -11%; IMPase inh: 8; PNC inhibitor: inconclusive; IMPase Li inh: 24%[38.3 µM]; 15-hLO-2 inh: -4%; ALOX12 inhib: 8%

What do the screens show for `Cc1c(C(=O)OCC(C)C)[nH]c2c1C(=O)CC(c1cccs1)C2` (stereo not drawn)?
HPGD block: -5%; IMPase inh: 0; PNC inhibitor: -88*; IMPase Li inh: 11%[38.3 µM]; 15-hLO-2 inh: -9%; ALOX12 inhib: 2%

How did N#CCCn1cc(C(=O)O)c(-c2cccs2)n1 do in these assays?
IMPase Li inh: -1%

Results for COc1cccc(-c2nc(SCC(=O)Nc3nc(-c4ccccc4)c(C)s3)[nH]c(=O)c2C#N)c1 ?
IMPase Li inh: 1%

What do the screens show for `O=C(c1cc2ncc(Br)cn2n1)N1CCCCC1`?
IMPase Li inh: -3%

How did O=C(COC(=O)CSc1ccc2ccccc2c1)NC1CC1 do in these assays?
IMPase inh: -20; PNC inhibitor: 49; ALOX12 inhib: 3%

Results for CCOCC(=O)NCc1ccc2c(c1)OCO2 ?
HPGD block: 13µM*; IMPase inh: -2; PNC inhibitor: -2; IMPase Li inh: -10%[38.3 µM]; 15-hLO-2 inh: 1%; ALOX12 inhib: -12%

Results for N#C/C(=N\Nc1ccccc1F)c1nc(-c2ccccc2)cs1 ?
IMPase Li inh: 0%

What do the screens show for `CCC(C)(C)n1nnnc1CN1CCC(NC(=O)c2ccccc2C)CC1`?
HPGD block: -11%; IMPase inh: 10; PNC inhibitor: -100*; IMPase Li inh: 3%; ALOX12 inhib: 0%
